The source of these data is PubChem BioAssay AID1851 (National Center for Advancing Translational Sciences (NCATS), 2009).

Out of some 16,000 compounds screened, about 5,800 (36%) were called active. About 23% were inconclusive and are not listed. This is one part of the list. Values without a mark were called inactive. The call rests on the fitted dose curve; in most records, active means well fitted curve in the direction sought with a large enough effect; inconclusive means small, poorly fitted or top-dose-only effect, or effect the other way; inactive means no such curve, though single readings can be large or run the other way.
On the % scale 0 is the no-effect control and ±100 the full control effect.

In this test the target is Cytochrome P450 2C19 (Homo sapiens) (UniProt P33261). The test is described as follows: Cytochrome panel assay with activity outcomes. As to conditions: recombinant CYP, pro-luciferin dealkylation, luminescence, p450-cyp2c19; series mostly up to 57.1 µM.
Cytochrome P450 2C19 (Homo sapiens), sequence (P33261 whole entry, looked up): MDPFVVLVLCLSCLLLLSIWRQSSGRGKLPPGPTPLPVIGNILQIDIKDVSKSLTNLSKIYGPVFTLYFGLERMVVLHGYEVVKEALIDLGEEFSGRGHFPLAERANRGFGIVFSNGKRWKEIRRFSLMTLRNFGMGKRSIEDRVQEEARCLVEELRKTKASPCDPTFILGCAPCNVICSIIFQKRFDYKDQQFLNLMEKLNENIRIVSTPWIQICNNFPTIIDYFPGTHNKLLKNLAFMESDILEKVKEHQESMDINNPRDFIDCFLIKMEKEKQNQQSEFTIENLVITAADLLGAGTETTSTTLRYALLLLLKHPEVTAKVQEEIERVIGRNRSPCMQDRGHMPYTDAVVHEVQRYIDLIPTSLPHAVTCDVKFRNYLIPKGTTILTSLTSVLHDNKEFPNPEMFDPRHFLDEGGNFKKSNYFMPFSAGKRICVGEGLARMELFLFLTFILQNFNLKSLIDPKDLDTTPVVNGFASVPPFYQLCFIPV
One may read the AC50 as the midpoint of the concentration-response curve, whichever way the signal moves. Take `CCC(=O)Nc1ccccc1C(=O)OCC(=O)c1ccccc1`: the AC50 was 3.55 µM (active).

In the case of `Cc1cc(C)c(NC(=O)C[C@H](CC(=O)O)c2cccc3ccccc23)c(C(=O)N2CCC3(CCCC3)CC2)c1`, the AC50 result is “inactive”.

Regarding `O=c1onc(-c2cccs2)n1Cc1ccccc1`, the AC50 was 1 µM (active).

As to `Cc1cc(N)c2cc(NC(=O)Nc3ccc4nc(C)cc(N)c4c3)ccc2n1`, the activity, negative = inhibition is -6.46% [at 11.4 µM].

For the molecule `C[C@@H](CCC(=O)O)C(=O)O`, the activity, negative = inhibition was 30.5% [at 11.4 µM].

As to `c1ccc(Cc2nnc(Sc3ccccc3)c3ccccc23)cc1`, the AC50 is 5.01 µM (active).

In the case of `COc1cccc([C@@H]2Oc3ccc(Br)cc3C(=O)[C@H]2O)c1`, the concentration at half-maximal activity (AC50) is 3.16 µM (active).

On to `O=C(Nc1nc(-c2ccccc2)cs1)c1cccc([N+](=O)[O-])c1`, for which the AC50 is 1.58 µM (active).

As to `CN(CCC(=O)O)S(=O)(=O)c1ccccc1`, the activity, negative = inhibition is -21.5% [at 11.4 µM].

For `O=C1C(O)=C(O)C(=O)C(O)=C1O`, the AC50 result is “inactive”.

In the case of `CCCS(=O)(=O)N1CCCC(C(=O)NCCCOCC)C1` (stereo unspecified), the AC50 result was “inactive”.

Take `CN(C)c1ccc(-c2nccc(NCc3ccccc3)n2)cc1`: the AC50 was 25.1 µM (active).

On to `CCCCOc1ccc(OC(=O)c2cccnc2)cc1`, for which the AC50 was 17.8 µM (active).

As to `N#CCCn1c(=O)c(-c2ccccc2)nc2cnc(Nc3ccccc3)nc21`, the AC50 result was “inactive”.

In the case of `O=C(Nc1cccc2ncccc12)c1cccc(F)c1`, the AC50 entry was “inactive”.

Take `CCS(=O)(=O)N1CCC(C(=O)NCCCN2CCCC2)CC1`: the AC50 result was “inactive”.

Regarding `COC(=O)c1ccc(NC(=O)c2ccccc2)o1`, the AC50 result is “inactive”.

Take `CCNc1ncc2nc(-c3ccc(F)cc3)c(=O)n(CCC#N)c2n1`: the AC50 entry was “inactive”.

Regarding `Cc1ccc(/C=C/C2=Cc3c(sc(NC(=O)CSc4n[nH]c(N)n4)c3C#N)C(C)(C)C2)o1`, the AC50 was 4.47 µM (active).

In the case of `Cc1ccc2c(c1)/C(=N/OC(=O)c1ccc(F)cc1)CCS2`, the AC50 result is “inactive”.

`CN(C)/N=N\c1nc[nH]c1C(N)=O`: the AC50 result was “inactive”.

Regarding `O=C(Nc1ccccc1)OCc1cc(-c2ccc(Cl)cc2)on1`, the AC50 is 2 µM (active).

Consider `COC(=O)C(Cc1ccc(OC(=O)c2ccc(C(F)(F)F)cc2)cc1)N1Cc2ccccc2C1=O` (stereo unspecified), for which the AC50 is 14.1 µM (active).

For the molecule `N[C@H](Cn1ccc(=O)n(Cc2ccccc2C(=O)O)c1=O)C(=O)O`, the AC50 result was “inactive”.

Regarding `O=c1c(-c2cccs2)nc2cnc(N3CCNCC3)nc2n1Cc1cccs1`, the AC50 is 5.01 µM (active).

With `O=C(c1ccc(Cl)cc1)N1CCCC(c2ccccc2)=N1`, the AC50 is 4.47 µM (active).
